# Compound activity from PubChem.
# Anesthetic bind – qHTS Assay for Identification of Novel General Anesthetics. apoferritin/1-aminoanthracene competitive binding, fluorescence. 350,000 compounds, 0.074% hits. AID 485281, 2010. Potency, µM (top dose mostly 77.5 µM), for the others: at the highest dose activity change, negative = displacement, actives largely listed as inhibitors; also: potency is read from the fitted curve at half-maximal effect; % is scaled to controls: 0 for no effect and ±100 for the full control effect; nearly all actives have a fitted effect of over 20% in size
# Target sequence (P02791 2-175 limits assumed): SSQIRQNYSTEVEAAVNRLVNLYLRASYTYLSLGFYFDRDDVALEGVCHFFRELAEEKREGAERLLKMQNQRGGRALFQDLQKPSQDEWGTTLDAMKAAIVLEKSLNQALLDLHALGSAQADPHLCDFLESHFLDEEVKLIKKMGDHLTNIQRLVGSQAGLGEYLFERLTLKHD
#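 Read-out: endpoint 1-AMA fluorescence, excitation 380 nm and emission 535 nm, after compounds sit 10 min at room temperature with 10 uM horse-spleen apoferritin in 50% saturated 1-AMA/PBS. Values come from four-parameter Hill fits.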
# ASM inhibitor – Inhibitors of Secretory Acid Sphingomyelinase (S-ASM): qHTS; 340,000 compounds, 0.006% hits; placental ASM, HMU-PC fluorogenic substrate, 60 min; Potency, µM (series often up to 57.5 µM), without a hit: top-dose activity change, negative = inhibition, actives largely listed as inhibitors; AID 504937, 2011; also: potency is read from the fitted curve at half-maximal effect
#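 Human placenta-derived ASM enzyme was preincubated with compound for 10 minutes at room temperature, then given fluorogenic substrate HMU-PC0 (9 uM final) for 60 minutes at 37 °C; a pH 10 stop preceded fluorescence reading at Ex 386/Em 447 nm.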
# IDH1 R132H inh – qHTS for Inhibitors of mutant isocitrate dehydrogenase 1 (IDH1): qHTS. IDH1-R132H enzyme, NADPH consumption, diaphorase/resazurin fluorescence. 390,000 compounds, 0.093% hits. AID 602179, 2012. Isocitrate dehydrogenase [NADP] cytoplasmic (Homo sapiens), O75874. Potency, µM (doses to about 76.6 µM), for the others: top-dose activity change, negative = inhibition, most hits filed as inhibitors; also: potency is read from the fitted curve at half-maximal effect; % is scaled to controls: 0 for no effect and ±100 for the full control effect; nearly all actives have a fitted effect of over 65% in size
# Target sequence (O75874 whole entry R132H, stated change not applied): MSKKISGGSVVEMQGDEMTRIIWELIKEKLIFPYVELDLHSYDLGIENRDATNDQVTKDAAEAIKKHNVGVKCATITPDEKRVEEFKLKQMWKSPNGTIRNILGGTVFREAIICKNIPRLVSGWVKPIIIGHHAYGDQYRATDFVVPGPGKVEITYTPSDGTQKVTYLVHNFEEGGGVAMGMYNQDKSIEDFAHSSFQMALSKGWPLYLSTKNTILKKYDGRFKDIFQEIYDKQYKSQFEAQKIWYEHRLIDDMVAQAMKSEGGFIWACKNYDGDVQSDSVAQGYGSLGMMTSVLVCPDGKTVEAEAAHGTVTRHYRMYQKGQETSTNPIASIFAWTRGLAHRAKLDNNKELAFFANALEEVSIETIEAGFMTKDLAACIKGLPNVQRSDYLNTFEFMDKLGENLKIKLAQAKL
#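 IDH1-R132H (0.5 ug/mL dispensed) in pH 7.5 Tris buffer was preincubated 30 min with compound, then given a substrate mix of 0.016 mM NADPH and 2 mM alpha-KG for 80 min at room temperature; remaining NADPH was read by diaphorase/resazurin fluorescence.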
# KCNH2 3.1 block – qHTS for Inhibitors of KCHN2 3.1: Mutant qHTS. Potassium voltage-gated channel subfamily H member 2, brain isoform KCNH2 3.1 (human). U2OS KCNH2 3.1, thallium flux FluxOr; hits give low values. activity change, % (tested at about 1.8 µM). 340,000 compounds, 0.95% hits;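 active = maximum activity change below -70%; inconclusive = maximum activity change from -70% to -50%; inactive = maximum activity change above -50%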;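 also: thallium influx rate constant from kinetic fluorescence after stimulation buffer; % is scaled to controls: 0 for no effect and ±100 for the full control effect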
#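 Normalized rate constant (relative to positive and negative DMSO controls) derived from a 2 min kinetic fluorescence read after stimulation; U2OS cells expressing the 3.1 isoform via virus at 1.77 x 10^8 /mL.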
# KCNH2 WT inh – qHTS for Inhibitors of KCHN2 3.1: Wildtype qHTS; U2OS, BacMam KCNH2, thallium flux FluxOr; hits give low values; activity change, % at 1.84 µM; 340,000 compounds, 0.37% hits; AID 720551, 2013;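 active = maximum activity change below -70%; inconclusive = maximum activity change between -70% and -50%; inactive = maximum activity change above -50%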; also: % is scaled to controls: 0 for no effect and ±100 for the full control effect
#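 U2OS cells were transduced with wild-type KCNH2 virus (2.03 x 10^8 / mL) for 4 h at room temperature, then cultured overnight at 37 C. Thallium flux was read with FluxOr dye. Rate constants were normalized to DMSO controls.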
# Starred values were filed as active, the others as inactive; i = inactive; ? = inconclusive; · = not tested or not shown; [ ] = another dose, or the depositor's remark. An excerpt weighted towards active compounds, which were near 1.2% of everything screened. Unless noted, calls follow the shape of the dose curve; as a rule, active = well fitted inhibition curve with a large enough effect; inconclusive = small, poorly fitted or top-dose-only effect; inactive = no such curve, though single readings can be large or run the other way.
SMILES,Anesthetic bind,ASM inhibitor,IDH1 R132H inh,KCNH2 3.1 block,KCNH2 WT inh
COc1ccc(C(=O)NCCC2=CCCCC2)cc1,2%,-2%,3%,13,-6
Cc1cccc(CC2S/C(=N/N=C/c3ccco3)N(c3ccccc3)C2=O)c1 (centres undefined),-3%,-9%,-1%,-104*,-8
COc1ccc(Cl)cc1N(C(=O)c1ccco1)C(C(=O)NC1CCCC1)c1ccncc1 (centres undefined),-8%,-1%,-23%,-2,1
CC(=O)c1c(C)[nH]c(C(=O)N2CCN(c3ccc(F)cc3)CC2)c1C,-9%,1%,5%,16,11
O=c1oc2ccccc2c2c1C1O[C@](c3ccsc3)(Cc3c1ccc1ccccc31)O2,-24%[15.3 µM],·,·,·,·
Cc1oc(-c2cccc(Cl)c2)nc1CN1CCC(C(=O)NCc2ccco2)CC1,-19%,-1%,9%,-14,-1
Cc1cc(C)c2cc(C#N)c(N3CCCN(S(=O)(=O)c4ccccc4)CC3)nc2c1,·,5%,3%,-70*,-19
NC(=O)COC(=O)c1cccnc1Nc1ccccc1F,-7%,3%,4%,-72*,6
Cc1ccc2ccc3cc(C(=O)N4CCN(c5ccccc5)CC4)nc3c2[nH]1,?,·,10%,·,·
COc1cccc(CNC(=O)c2ccc(OCC(=O)N3CCOCC3)c(OC)c2)c1,·,3%,0%,-3,2
CC(C)CNS(=O)(=O)c1ccc(CCC(=O)N2CCN(Cc3ccccc3)CC2)cc1,-5%,1%,0%,-19,12
N#Cc1ccccc1/C=N/Nc1nc(-c2ccccc2)c2cc(Br)ccc2n1,-14%,7%,-1%,-10,5
O=C(NCCN1CCOCC1)c1ccc(Cl)c(Cl)c1,-8%,1%,2%,19,0
c1ccc(-c2ccc(OCCCNC3CCCC3)cc2)cc1,?,-3%,-9%,-92*,-10
O=C(O)COCCN1CCN([C@@H](c2ccccc2)c2ccc(Cl)cc2)CC1,-8%[29.3 µM],·,·,·,·
O=C(c1ccc(Cl)cc1Cl)c1ncc(C(F)(F)F)cc1Cl,?,-2%,9%,-9,9
COc1ccc(OCCNC2CCCC2)cc1,5%,4%,3%,16,-17
COc1ccc(C(CNC(=O)c2cccc(NS(=O)(=O)c3ccccc3)c2)N2CCCC2)cc1 (centres undefined),·,14%,3%,10,-1
COc1ccc(OC)c(-c2c3cc(O)c(=O)cc-3oc3cc(O)c(O)cc23)c1,112%,-18%,40µM*,-3,-17
Cc1ccc2c(c1)c(=O)c(C(=O)c1ccncc1)cn2CC(=O)Nc1c(C)cccc1C,-13%,·,-4%,·,·
O=C(NC1CCCCC1NC(=O)c1cccs1)c1cccs1 (centres undefined),-7%,1%,-4%,8,-3
CCc1c(C)nc(SCC(=O)N2CCN(c3ccccc3)CC2)[nH]c1=O,-5%,-1%,0%,·,-79*
CCOc1ccc(NCc2cccn2-c2nnc(N3CCC(C(=O)NCCc4ccc(OC)c(OC)c4)CC3)s2)cc1,132%,·,·,·,·
CC(C)CCNC(=O)C12CN(Cc3ccccc3)CC1C(c1ccc([N+](=O)[O-])cc1)=NO2 (centres undefined),-14%,-6%,-13%,-107*,-46
CCCn1ncc(CN2CCC(n3nccc3NC(=O)c3ccccc3Cl)CC2)c1C,-3%,1%,-2%,?,-88*
SMILES,Anesthetic bind,ASM inhibitor,IDH1 R132H inh,KCNH2 3.1 block,KCNH2 WT inh
Cc1cc2c(nc1C)CCCCN2C[C@H](O)CN1CCCc2nc(-c3ccc(Br)cc3)ccc21,-14%[15.3 µM],·,·,·,·
CC(C)c1ccc(OCc2ccc(C(=O)N3CCN(c4ccccn4)CC3)cc2)cc1,76%,-6%,2%,-72*,-15
Nc1nc(CN2CCN(C(c3ccccc3)c3ccccc3)CC2)nc(Nc2ccccc2)n1,-20%,0%,3%,-98*,-25
Cc1ccccc1NC(=O)c1c(C)nc(SCC(=O)OCc2ccccc2)c(C#N)c1-c1ccc(F)cc1,-10%,3%,2%,-114*,1
CC(O)CCCCn1c(=O)c2c(ncn2C)n(C)c1=O (centres undefined),4%,·,·,·,·
N#Cc1ccc(OCC(O)CN2CCN(c3ncc(C(F)(F)F)cc3Cl)CC2)cc1 (centres undefined),?,-2%,0%,-101*,?
CC(C)(C)C1CC=C2C(C#N)=C(N)C(C#N)(C#N)C(c3cccs3)C2C1 (centres undefined),-8%,·,·,·,·
N#Cc1c(N2CCN(c3ccc([N+](=O)[O-])cc3)CC2)[n+](=O)c2ccc(Cl)cc2n1[O-],·,-10%,5%,-97*,?
CC1CC=CC2C1C(=O)N(Cc1ccccc1)C2c1ccc2ccccc2c1Br (centres undefined),9%,·,·,·,·
CCOc1ccc(S(=O)(=O)N(C)CC(=O)N2CCCC2)cc1,-2%,4%,-15%,-100*,-9
CNC(=O)Nc1ccccc1F,-13%,2%,9%,7,-241*
COc1ccc2nc3c(cc2c1)Cn1c-3nc2ccccc2c1=O,8%,·,·,·,·
Cc1ccccc1NS(=O)(=O)c1cc(C(=O)N2CCc3ccccc3C2)ccc1C,-7%,-6%,3%,-7,-1
COc1ccc(C(=S)N2CCOCC2)cc1OC(=O)c1cc(OC)c(OC)c(OC)c1,-1%,-3%,-2%,-79*,2
O=C(/C=C/c1ccccc1)Nc1ccc(N2CCCCC2)cc1,-22%,-2%,4%,-81*,19
O=C(COC(=O)C1CC(=O)N(Cc2ccco2)C1)c1ccc(OC(=O)c2ccco2)cc1 (centres undefined),-11%,-15%,-17%,22,-2
C/C(N)=C(/C#N)C(=O)COC(=O)CC12CC3CC(CC(C3)C1)C2,18µM*,-4%,7%,-12,-1
CCc1c(C)c2cc(Cl)c(O)c(CN(C)C)c2oc1=O,950%,i,2%,-88*,-7
Cc1nc2ccccc2n1C1CCN(CC(=O)Nc2ccccc2Br)CC1,-7%,4%,-6%,-91*,?
CCn1c(SCC(=O)Nc2ccc(N3CCOCC3)cc2)nnc1-c1ccncc1,-4%,3%,1%,-76*,5
O=C(NCCCn1ccnc1)/C(=C\c1ccc(Br)cc1)NC(=O)c1ccccc1F,3%,-3%,8%,-111*,-129*
O=C(NCc1ccccn1)C(=O)N/N=C/c1ccc2c(c1)OCO2,-7%,-2%,7%,-106*,-7
